Shown are actives, neighbours in structure and some others; about 2.8% of the full set was active somewhere.
CF NFkB block = inhibitors of PAF-induced NF-kB signaling, primary screen, cell-based, GFP fluorescence, uHTS; KKLEB NF-kB-GFP reporter, GFP fluorescence overnight; actives 0.86% (n = 360,000); AID 588850, 2011; inhibition, % at 5 µM;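 active = at least 50% inhibition at 5 µM, scaled per plate between neutral and stimulator controls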;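 also: PAF is a Pseudomonas aeruginosa culture filtrate used as stimulus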
MITF TRPM1 inh = inhibitors of MITF-dependent TRPM1 promoter reporter, primary screen, cell-based, SK-MEL-5, single point, luciferase. SK-MEL-5 TRPM1 promoter luciferase, 24 h. inhibition, % at 12.5 µM. actives 0.83% (n = 330,000). AID 488899, 2010;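 active = mean inhibition across replicates of 60% or more, whatever share of single replicates reaches that level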
KKLEB cytotox = cytotoxicity in KKLEB CF airway cells, primary screen, cytotoxicity control for CF NF-kB inhibitor project, cell-based, uHTS, fluorescence assay plates. KKLEB CF airway cells viability, ATPlite luminescence, overnight; stronger effect = lower value; cells stimulated with P. aeruginosa culture filtrate. activity change (cytotoxicity), % at 5 µM. actives 0.36% (n = 360,000);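 active = corrected activity change at or below -50% at 5 µM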
HIF-2a block = HIF-2a reporter inhibitors, primary screen, luminescence, 786-0 RCC cells. 786-0 RCC cells HIF-2a reporter, luciferase luminescence, overnight. actives 0.72% (n = 360,000). inhibition, % at 18.8 µM;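 active = inhibition of the luminescence signal of 40% or more relative to plate controls, in a single-dose primary screen at 18.75 µM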
Shn3 inh set2 = reduction of Shn3 3'UTR firefly luciferase signal, primary screen, Schnurri-3 inhibitor project, cell-based, Clone20 osteoblasts, set 2 | inhibition, % at 12.5 µM | Clone20 osteoblast Shn3 3'UTR firefly luciferase, 24 h | actives 0.52% (n = 360,000);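 active = mean inhibition of at least 75% with every replicate also reaching 75%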
Peg3 prom inh = Peg3 promoter-driven luciferase inhibitors, primary screen, cell-based, HeLa, luciferase luminescence; actives 1.7% (n = 360,000); AID 588405, 2011; HeLa PEG-Prom luciferase reporter, overnight; inhibition, % at 20 µM;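 active = inhibition of at least 50% at 20 µM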
Each line names hits and unclear results; the compound was inactive in the other large screens.

O=C(CNC(=O)c1ccc(Cl)c([N+](=O)[O-])c1)OC1CCCCC1=O (stereo not given)	none
COc1cccc(NC(=O)CCC(=O)Nc2cc(OC)c(NC(=O)c3cccs3)cc2OC)c1	none
Nc1nc(Nc2ccccc2)nc2ccccc12	none
O=C(CCCN1C(=O)/C(=C/c2cccs2)SC1=S)NNC(=O)c1ccncc1	none
COc1cc(OC)cc(C(=O)N(Cc2ccco2)c2c(N)n(Cc3ccccc3)c(=O)[nH]c2=O)c1	none
CCOC(=O)C1=CCN(S(=O)(=O)c2cccc(Cl)c2)C1c1ccc(F)cc1 (stereo not given)	none (no result: MITF TRPM1 inh)
CCn1c(SCC(=O)Nc2c(C#N)cnn2-c2ccccc2)nnc1-c1cccs1	none (no result: MITF TRPM1 inh)
CCc1ccc(OC2(C)CCN(Cc3ccc4c(c3)OCCO4)C2)cc1 (stereo not given)	none (no result: MITF TRPM1 inh)
O=C(Cc1csc(Nc2nc(=S)[nH]c3ccccc23)n1)N1CCN(c2cccc(C(F)(F)F)c2)CC1	Peg3 prom inh 80.1
CCC(C(=O)NCCc1c[nH]c2ccc(C)cc12)c1ccccc1 (stereo not given)	none
CCN1CCN(c2ccc(S(=O)(=O)N3CCCCC3)cc2NC(=O)c2ccc([N+](=O)[O-])o2)CC1	MITF TRPM1 inh 95
O=C(/C(=C/O)N=Nc1ccccc1)c1ccc(Cl)cc1	CF NFkB block 63
O=C(CSc1c2c(nc3ccc(Cl)cc13)CCCC2)N1CCN(C(=O)c2ccco2)CC1	CF NFkB block 54, Shn3 inh set2 93
O=C(Nc1ccc(N2CCCCC2)cc1)c1ccccn1	MITF TRPM1 inh 82, KKLEB cytotox -77, HIF-2a block 93, Peg3 prom inh 91
Cc1cc(Cl)ccc1NC(=S)NCC(O)c1ccccc1 (stereo not given)	none
COC1=C(Nc2ccc(O)cc2)C(=O)c2ccccc2C1=O	MITF TRPM1 inh 80
CCc1ccc(NC(=O)C2CCC(CNC(=O)[C@@H]3Cc4ccccc4CN3)CC2)cc1 (stereo not given in full)	none
CC1=C(C(=O)Nc2ccccc2C(=O)N2CCC(C)CC2)SCCO1	none
O=C(Nc1c2c(nn1-c1ccccc1)CS(=O)C2)c1ccco1 (stereo not given)	none
CC(C)NC(=O)N(C)C[C@H]1Oc2ccc(NC(=O)c3ccncc3)cc2C(=O)N([C@H](C)CO)C[C@@H]1C	none
CC12C=CC(=O)C=C1C(F)CC1C3CCC(O)(C(=O)CO)C3(C)CC(O)C12F (stereo not given)	CF NFkB block 69
Cc1ccc(C(=O)N/C(=C\c2ccc(-c3ccccc3[N+](=O)[O-])o2)C(=O)NCCN(C)C)cc1	MITF TRPM1 inh 77
CNC(=S)N(CCc1c(C)[nH]c2ccccc12)Cc1cccnc1	none
O=C(CN1C(=O)/C(=C\C=C\c2ccccc2)SC1=S)Nc1ccc(F)cc1	none
Cc1ccc(NC(=O)Nn2cnnc2)cc1Cl	none
COc1ccc(Br)cc1CNC(=O)Cn1nc(C)n2cccc2c1=O	none
CCOC(=O)C1CCN(C(=O)c2ccc(OCC(=O)Nc3cccc(C(F)(F)F)c3)c(OC)c2)CC1	Shn3 inh set2 89
O=C(CCCN1C(=O)/C(=C/c2ccccc2)SC1=S)N1CCOCC1	none
c1ccc2c(c1)C1=NCCN1c1ccccc1-2	Peg3 prom inh 104 (no result: MITF TRPM1 inh)
Cc1ccc2nc(C(Cl)(Cl)Cl)nc(N/N=C/c3ccncc3)c2c1	none
CCOc1ccc(NC(=O)COC(=O)CNC(=O)c2ccc(-c3ccccc3)cc2)cc1	none
COc1ccccc1NC(=O)N(Cc1cccs1)Cc1cc2cc3c(cc2[nH]c1=O)OCO3	Peg3 prom inh 53
COc1cccc2c1C(=O)c1c(O)c3c(c(O)c1C2=O)CC(O)(C(C)=O)CC3OC1CC(N(C)C)C(O)C(C)O1 (stereo not given)	CF NFkB block 77, MITF TRPM1 inh 79, Shn3 inh set2 94, Peg3 prom inh 98
COc1ccccc1-c1cc2nc(-c3ccccc3)cc(N3CCN(C(=O)c4ccco4)CC3)n2n1	Peg3 prom inh 73 (no result: MITF TRPM1 inh)
COc1cc(C(=O)c2nccc3cc(OC)c(OC)cc23)c([N+](=O)[O-])cc1OC	CF NFkB block 85.5
O=[N+]([O-])c1ccc(-c2nc(Nc3ccc(O)cc3)c3ccccc3n2)cc1	Peg3 prom inh 64
Cc1ccc2c(n1)sc1c(-c3ccc(Br)cc3)c(C#N)c(N)nc12	Peg3 prom inh 55.9
O=C(Nc1ccc(F)cc1)Nc1nnc(-c2ccncc2)s1	CF NFkB block 84.6
CC(C)N=C(NC#N)SCc1ccccc1F	none
COc1ccc(N(CC(=O)Nc2cccnc2)S(=O)(=O)c2ccccc2)cc1OC	none
CN(C)c1ccc(CN(C(=O)c2ccccc2Br)C2CCS(=O)(=O)C2)cc1 (stereo not given)	none
COc1ccc(-c2cc(C(=O)N3CCN(c4ccccn4)CC3)c3ccccc3n2)cc1	KKLEB cytotox -61
COc1ccc(C=C2CCc3ccccc3C2=O)cc1	KKLEB cytotox -52.3 (no result: MITF TRPM1 inh)
O=c1cc(O)c(-c2ccc(Cl)cc2)c(Cl)[nH]1	none (no result: Shn3 inh set2)
Cc1ccc(-c2csc(N3CCN(c4cc5c(cc4Cl)nc(C)n5CCN4CCCCC4)CC3)n2)cc1	none
CCOc1ccc(-n2c(C)cc(C(=O)CCl)c2C)cc1	MITF TRPM1 inh 69, Peg3 prom inh 111
COc1ccc2nc(/C(C#N)=C\c3ccc(Oc4ccc([N+](=O)[O-])cn4)cc3)[nH]c2c1	Peg3 prom inh 81.2
CCCCCCCc1ccc(-c2ccc(O)cc2)nc1	none
Cc1cc(N2CCN(C)CC2)nc2ccc(NC(=S)NCCN3CCc4ccccc4C3)cc12	MITF TRPM1 inh 78, Peg3 prom inh 61
O=C(NCCCl)Nc1ncn[nH]1	Peg3 prom inh 100
C#CCOCCOCCOCCNc1nc(N2CCN(C(=O)CCCCCCCCCCNC(=O)[C@H]([C@@H](C)CC)n3cc(CCCCN=C(N)N)nn3)CC2)nc(N2CCN(C(=O)CCCCCCCCCCNC(=O)[C@H](CO)n3cc(CCCCCN)nn3)CC2)n1	MITF TRPM1 inh 85.2
Cc1nnc2c(NC3CCCCC3)nc3ccccc3n12	none
COc1cc(NC(=O)c2cccc3c(-c4cnn(C)c4)coc23)cc(OC)c1OC	Peg3 prom inh 78 (no result: MITF TRPM1 inh)
c1ccc(CNc2nc(N3CCN(Cc4ccccc4)CC3)nc3ccccc23)cc1	Peg3 prom inh 65 (no result: MITF TRPM1 inh)
Cn1c(=O)c2c(SCC(=O)N3CCCc4ccccc43)nc(C3CC3)nc2n(C)c1=O	Peg3 prom inh 52
N#Cc1cccnc1N1CCN(C(C(=O)NC2CCCC2)c2ccc(F)cc2)CC1 (stereo not given)	none (no result: CF NFkB block, MITF TRPM1 inh, KKLEB cytotox, Shn3 inh set2, Peg3 prom inh)

Screening data (PubChem)
